Results reported in PubChem BioAssay (NCI).
This is part of a sample that, as a whole, favours compounds with a hit. Of some 83,000 tested, about 20% had one in any assay.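 The endpoint reported here, percent growth, reads 100 for growth as untreated, 0 for no net growth and -100 for all cells dead.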 A number with no mark means an inactive call. The source made the active and inactive calls. How the source made its calls: active means growth percent below 10; inactive means the rest.

Key:
Test in all cases: NCI-60 one-dose screen, 48 h (100 = growth as untreated, 0 = no growth, -100 = all killed)
Conditions in all cases: 10 µM
[1] = tested on: DU-145 prostate
[2] = tested on: K-562 leukemia
[3] = tested on: MALME-3M melanoma
[4] = tested on: MDA-MB-231 breast
[5] = tested on: RXF 393 renal
[6] = tested on: SF-268 CNS
[7] = tested on: SF-295 CNS
[8] = tested on: SF-539 CNS
[9] = tested on: UACC-257 melanoma
[10] = tested on: M14 melanoma
[11] = tested on: HCT-15 colon
[12] = tested on: HT29 colon
[13] = tested on: SNB-75 CNS
[14] = tested on: SNB-19 CNS
[15] = tested on: U251 CNS
[16] = tested on: PC-3 prostate
[17] = tested on: SK-MEL-5 melanoma
[18] = tested on: UACC-62 melanoma
[19] = tested on: LOX IMVI melanoma
[20] = tested on: SK-MEL-28 melanoma

SMILES | growth [1] | growth [2] | growth [3] | growth [4] | growth [5] | growth [6] | growth [7] | growth [8] | growth [9] | growth [10] | growth [11] | growth [12] | growth [13] | growth [14] | growth [15] | growth [16] | growth [17] | growth [18] | growth [19] | growth [20]
COc1ccc(/C=C2\CCCC3C2=Nc2ccccc2NC3c2ccc(OC)cc2)cc1 (stereo not given) | 101% | 50.9% | 94.3% | 82.4% | 99.9% | 102% | 89.8% | 135% | 81.9% | 71.1% | 93.9% | 74.8% | 101% | 92% | 80.9% | 86.9% | 88.5% | 68% | 57.4% | 98.3%
O=C(CNc1nnc(-c2cccnc2SCc2ccccc2)s1)Nc1nc(Cl)cc(Cl)n1 | 100% | 109% | 98.8% | 104% | 124% | 91.5% | 103% | 110% | 157% | 106% | 108% | 123% | 74.1% | 103% | 119% | 112% | 113% | 108% | 105% | 110%
Cc1ccc(NCCN(C)CC(C)O)c2c(=O)c3ccccc3sc12 (stereo not given) | 47.4% | 0.188% (active) | 34.6% | 36.9% | 24.8% | 56.6% | 53.3% | 53.2% | 45.9% | -49% (active) | 32.7% | 7.09% (active) | 57% | 54.5% | 31.9% | 41% | 58.1% | -2.71% (active) | 12.6% | 57%
CCNCC(=O)Nc1ccc(C(=O)OCC)cc1 | 104% | 96.6% | 110% | 119% | 124% | 93.6% | 102% | 100% | 96.7% | 102% | 104% | 90.7% | 86.6% | 109% | 97.7% | 98.3% | 108% | 99.2% | 95% | 103%
O=S(=O)(Oc1ccc(-c2ccc3sccc3c2)cc1)c1ccccc1 | 107% | 89.6% | 105% | 97.3% | 97.1% | 105% | 93.9% | 108% | 104% | 114% | 89.8% | 88.9% | 120% | 96.8% | 108% | 91% | 94.4% | 74.9% | 101% | 97.9%
NC(=O)c1cccc(-n2ccc3cc(NC(=O)Nc4ccc(Cl)c(C(F)(F)F)c4)ccc32)n1 | 95% | 59.3% | 87.8% | 75.8% | 2.44% (active) | 76.6% | 58.2% | 44.2% | 93.3% | 78.8% | 56.6% | 61.9% | 47.5% | 71% | 56.5% | 53.4% | 78.3% | 70.9% | 76.9% | 79.4%
CN(C)CCOc1cccc(-c2nc3sccn3c2-c2ccnc(S(C)(=O)=O)n2)c1 | 93% | 101% | 101% | 80.2% | 104% | 101% | 100% | 86.6% | 106% | 105% | 92.3% | 96.8% | 87.7% | 87.5% | 90% | 80.8% | 98.3% | 91.4% | 92.1% | 100%
CCCCC/C=C/C/C=C/CCCCCCCC1=NC(C)(C)CN1C(C)C | 63.1% | -30.9% (active) | 56.3% | 36.6% | 25.1% | 55.6% | 31.2% | 65.7% | 25.7% | 28.5% | -3.26% (active) | -21% (active) | 42.7% | 47.3% | 0.562% (active) | 28.9% | 30.1% | 15.1% | 12.9% | 72%
Brc1ccc2c(c1)-c1ccccc1C1=NCCN12 | -21.1% (active) | 4.71% (active) | -31.5% (active) | -7.62% (active) | -62.6% (active) | -2.39% (active) | -50.7% (active) | -1.45% (active) | -23.9% (active) | -51.8% (active) | 1.51% (active) | -14.9% (active) | 8.5% (active) | 16.2% | -10.7% (active) | 2.13% (active) | -77.2% (active) | -13.4% (active) | -69.4% (active) | 0.722% (active)
Cc1c[nH]c(=O)n(Cc2nnc(CCC(=O)c3nc4ccccc4[nH]3)o2)c1=O | -35.3% (active) | 10.4% | 47.8% | 26.1% | -7.83% (active) | 36.6% | 21.5% | -15.2% (active) | 81.4% | -16.7% (active) | 65.3% | 8.43% (active) | -33% (active) | 33.2% | 16.6% | 19.3% | 13.2% | 41% | 35.6% | 40.9%
O=C(Nc1ccc(F)cc1)c1cc2ccccc2cc1O | 85.7% | 45.6% | 72% | 66.7% | 94.6% | 87.3% | 90.7% | 84% | 58.1% | 88.4% | 76% | 95.8% | 91.8% | 83.3% | 79.6% | 42.9% | 65.7% | 57.6% | 76% | 88.7%
O=C(Nc1ccc2c(O)cc(S(=O)(=O)O)cc2c1)c1ccc([N+](=O)[O-])cc1 | 99.7% | 99% | 99.8% | 105% | 105% | 93.9% | 98.2% | 97% | 74.6% | 94.6% | 99.3% | 95.3% | 99.6% | 95.8% | 84% | 83.1% | 94.8% | 101% | 95.1% | 102%
